In PubChem BioAssay:
Values without a mark were called inactive. The source made the active and inactive calls.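 The calls were made as follows, unless noted: active = mean inhibition above 46.5%, the solvent-only control mean plus 3 SD; inactive = the rest.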

Experiments:
[1] = target: Nuclear receptor coactivator 3 (Homo sapiens) (UniProt Q9Y6Q9); assay: SRC3 coactivator transcriptional activity inhibitors, confirmation, cell-based, luminescence, quadruplicate (AID 588792;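 active = mean inhibition over 43.08%, the solvent-only control mean plus 3 SD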;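 also: 0% = DMSO treated cells and 100% = gossypol at 36 µM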); settings: HEK293 GAL4-SRC3 luciferase reporter, at 3.6 µM, active compounds read high
Sequence of Nuclear receptor coactivator 3 (Homo sapiens) (Q9Y6Q9 whole entry, looked up, the tested form may be a part): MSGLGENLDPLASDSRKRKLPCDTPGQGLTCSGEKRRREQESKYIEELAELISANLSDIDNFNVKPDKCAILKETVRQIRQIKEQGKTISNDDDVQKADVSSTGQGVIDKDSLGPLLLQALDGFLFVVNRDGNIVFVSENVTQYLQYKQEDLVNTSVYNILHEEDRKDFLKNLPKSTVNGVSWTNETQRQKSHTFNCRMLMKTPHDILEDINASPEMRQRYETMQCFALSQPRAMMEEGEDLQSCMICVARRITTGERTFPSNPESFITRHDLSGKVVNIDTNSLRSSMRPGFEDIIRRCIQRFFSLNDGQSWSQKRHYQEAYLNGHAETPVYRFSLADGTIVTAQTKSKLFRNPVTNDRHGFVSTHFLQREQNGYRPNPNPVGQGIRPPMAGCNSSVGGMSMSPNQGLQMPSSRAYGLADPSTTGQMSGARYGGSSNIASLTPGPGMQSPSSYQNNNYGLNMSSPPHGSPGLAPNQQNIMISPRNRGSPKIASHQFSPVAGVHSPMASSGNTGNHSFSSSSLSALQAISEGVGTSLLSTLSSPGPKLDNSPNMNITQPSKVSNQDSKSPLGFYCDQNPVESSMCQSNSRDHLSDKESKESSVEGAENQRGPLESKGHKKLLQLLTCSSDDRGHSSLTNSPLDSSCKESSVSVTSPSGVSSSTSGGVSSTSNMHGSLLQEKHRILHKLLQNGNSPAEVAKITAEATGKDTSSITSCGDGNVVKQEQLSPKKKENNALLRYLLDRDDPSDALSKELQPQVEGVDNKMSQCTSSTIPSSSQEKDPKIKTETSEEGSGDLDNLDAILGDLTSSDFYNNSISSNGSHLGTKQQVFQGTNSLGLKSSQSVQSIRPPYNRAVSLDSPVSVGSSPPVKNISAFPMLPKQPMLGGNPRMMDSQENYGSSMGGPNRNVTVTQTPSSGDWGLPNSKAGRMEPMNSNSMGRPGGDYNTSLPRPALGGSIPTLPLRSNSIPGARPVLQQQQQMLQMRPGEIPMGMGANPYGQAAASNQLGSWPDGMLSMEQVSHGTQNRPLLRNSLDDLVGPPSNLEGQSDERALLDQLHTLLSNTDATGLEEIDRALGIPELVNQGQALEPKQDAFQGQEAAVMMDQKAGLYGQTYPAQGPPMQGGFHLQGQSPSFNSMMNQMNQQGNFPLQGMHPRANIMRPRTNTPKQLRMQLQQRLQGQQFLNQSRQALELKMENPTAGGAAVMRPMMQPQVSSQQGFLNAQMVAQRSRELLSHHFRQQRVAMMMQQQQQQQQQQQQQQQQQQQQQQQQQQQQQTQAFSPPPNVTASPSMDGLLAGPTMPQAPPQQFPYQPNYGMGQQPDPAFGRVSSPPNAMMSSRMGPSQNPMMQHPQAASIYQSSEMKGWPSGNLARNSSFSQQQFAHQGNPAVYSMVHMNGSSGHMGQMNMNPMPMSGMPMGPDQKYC

[2] = system: transactivating tegument protein VP16 (Human herpesvirus 1), Gal4-VP16 luciferase reporter; assay: VP16 transactivation inhibitors, counter-screen for SRC3 inhibitor project, cell-based, luminescence, high throughput (AID 588794; in the data active = inhibition above about 30%); settings: mammalian cells, VP16-driven luciferase reporter luminescence; at 3.6 µM; active compounds read high
[3] = system: transactivating tegument protein VP16 (Human herpesvirus 1); assay: VP16 transactivation reporter inhibitors, counter-screen for SRC2 inhibitor project, cell-based, luminescence, single concentration (AID 652007; in the data active = inhibition above about 36%); settings: cell-based VP16 transactivation luciferase reporter, at 8.9 µM, active compounds read high
[4] = target: Nuclear receptor coactivator 2 (Homo sapiens) (UniProt Q15596); assay: SRC2 coactivator transcriptional activity inhibitors, confirmation, cell-based, luminescence, HEK293, triplicate (AID 652008); settings: HEK293 GAL4-SRC2 luciferase reporter, at 8.9 µM, active compounds read high;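 also: 0% = DMSO-treated cells and 100% = Gossypol at 36 µM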
Sequence of Nuclear receptor coactivator 2 (Homo sapiens) (Q15596 whole entry, looked up, the tested form may be a part): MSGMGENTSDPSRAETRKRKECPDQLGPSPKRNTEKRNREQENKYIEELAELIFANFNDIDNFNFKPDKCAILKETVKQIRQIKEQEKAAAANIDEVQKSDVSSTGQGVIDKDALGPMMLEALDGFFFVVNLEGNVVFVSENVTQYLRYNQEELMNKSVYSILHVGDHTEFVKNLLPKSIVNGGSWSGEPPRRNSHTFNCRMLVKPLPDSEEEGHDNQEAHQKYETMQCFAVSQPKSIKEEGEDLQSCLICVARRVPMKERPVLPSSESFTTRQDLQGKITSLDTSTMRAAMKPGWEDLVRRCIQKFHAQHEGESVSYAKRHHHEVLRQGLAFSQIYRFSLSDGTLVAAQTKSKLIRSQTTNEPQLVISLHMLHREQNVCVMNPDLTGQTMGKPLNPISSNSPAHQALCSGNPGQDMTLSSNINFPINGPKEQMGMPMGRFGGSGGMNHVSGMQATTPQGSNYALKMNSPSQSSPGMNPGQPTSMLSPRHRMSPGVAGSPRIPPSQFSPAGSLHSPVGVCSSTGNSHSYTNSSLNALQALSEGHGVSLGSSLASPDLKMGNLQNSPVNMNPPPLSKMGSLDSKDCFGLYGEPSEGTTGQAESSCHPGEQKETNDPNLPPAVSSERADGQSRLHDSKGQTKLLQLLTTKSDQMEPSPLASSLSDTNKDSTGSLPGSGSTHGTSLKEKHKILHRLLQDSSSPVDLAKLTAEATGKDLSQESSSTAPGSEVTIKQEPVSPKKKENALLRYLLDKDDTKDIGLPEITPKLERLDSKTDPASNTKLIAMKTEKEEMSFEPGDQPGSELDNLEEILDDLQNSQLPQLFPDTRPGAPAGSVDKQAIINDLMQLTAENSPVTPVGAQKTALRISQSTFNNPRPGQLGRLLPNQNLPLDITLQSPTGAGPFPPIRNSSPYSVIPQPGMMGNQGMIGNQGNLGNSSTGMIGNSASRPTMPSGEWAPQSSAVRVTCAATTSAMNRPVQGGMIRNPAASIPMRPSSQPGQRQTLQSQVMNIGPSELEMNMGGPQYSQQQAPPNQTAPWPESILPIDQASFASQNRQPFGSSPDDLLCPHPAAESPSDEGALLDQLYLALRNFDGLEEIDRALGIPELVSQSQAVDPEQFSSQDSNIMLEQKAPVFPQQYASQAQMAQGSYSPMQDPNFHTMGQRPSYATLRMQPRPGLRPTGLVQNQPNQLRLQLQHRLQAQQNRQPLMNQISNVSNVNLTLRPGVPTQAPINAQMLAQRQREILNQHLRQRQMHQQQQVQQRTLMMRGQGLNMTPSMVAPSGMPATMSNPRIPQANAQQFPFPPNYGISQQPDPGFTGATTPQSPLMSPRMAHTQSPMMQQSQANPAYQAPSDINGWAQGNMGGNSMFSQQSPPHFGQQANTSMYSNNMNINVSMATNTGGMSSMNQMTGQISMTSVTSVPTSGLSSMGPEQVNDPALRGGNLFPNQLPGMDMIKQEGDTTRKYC

[5] = StAR promoter reporter inhibitors, counter-screen for LRH-1 inverse agonist project, cell-based, luminescence, high throughput (AID 651611; in the data active = inhibition above about 28%); settings: StAR promoter luciferase reporter counterscreen, at 3.6 µM, active compounds read high
[6] = target: Nuclear receptor subfamily 5 group A member 2 (Homo sapiens) (UniProt O00482); assay: LRH-1 (NR5A2) inverse agonists, retest, confirmation, cell-based, luminescence (AID 651613; in the data active = inhibition above about 42%;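 also: HEK293T cells co-transfected with LRH-1 and StAR promoter luciferase reporter; 0% = vehicle wells and 100% = parental cells lacking receptor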); settings: cell-based LRH-1 luciferase reporter, inverse agonism; at 3.6 µM; active compounds read high
Sequence of Nuclear receptor subfamily 5 group A member 2 (Homo sapiens) (O00482 whole entry, looked up): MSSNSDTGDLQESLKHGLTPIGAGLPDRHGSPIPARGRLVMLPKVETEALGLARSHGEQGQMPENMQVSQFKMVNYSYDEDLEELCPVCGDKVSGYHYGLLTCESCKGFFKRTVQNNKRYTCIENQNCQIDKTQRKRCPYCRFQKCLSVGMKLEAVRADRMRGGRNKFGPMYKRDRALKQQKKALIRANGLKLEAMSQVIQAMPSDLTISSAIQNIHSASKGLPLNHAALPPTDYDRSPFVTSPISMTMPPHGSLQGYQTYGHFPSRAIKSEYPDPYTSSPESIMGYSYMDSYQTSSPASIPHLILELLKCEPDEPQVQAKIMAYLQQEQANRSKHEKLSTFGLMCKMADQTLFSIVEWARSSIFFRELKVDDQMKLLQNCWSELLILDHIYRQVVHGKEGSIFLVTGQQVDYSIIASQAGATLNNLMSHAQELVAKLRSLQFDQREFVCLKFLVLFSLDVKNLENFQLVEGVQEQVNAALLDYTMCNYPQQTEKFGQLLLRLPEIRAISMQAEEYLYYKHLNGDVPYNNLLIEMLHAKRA

[7] = target: Steroidogenic factor 1 (Homo sapiens) (UniProt Q13285); assay: SF1 (NR5A1) inverse agonists, counter-screen for LRH-1 inverse agonist project, cell-based, luminescence, high throughput (AID 651614; in the data active = inhibition above about 44%;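 also: cells cotransfected with StAR promoter reporter and SF1 expression vector; 0% = vehicle on cells with receptor and 100% = vehicle on cells lacking receptor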); settings: cell-based SF1 luciferase reporter, at 3.6 µM, active compounds read high
Sequence of Steroidogenic factor 1 (Homo sapiens) (Q13285 whole entry, looked up, the tested form may be a part): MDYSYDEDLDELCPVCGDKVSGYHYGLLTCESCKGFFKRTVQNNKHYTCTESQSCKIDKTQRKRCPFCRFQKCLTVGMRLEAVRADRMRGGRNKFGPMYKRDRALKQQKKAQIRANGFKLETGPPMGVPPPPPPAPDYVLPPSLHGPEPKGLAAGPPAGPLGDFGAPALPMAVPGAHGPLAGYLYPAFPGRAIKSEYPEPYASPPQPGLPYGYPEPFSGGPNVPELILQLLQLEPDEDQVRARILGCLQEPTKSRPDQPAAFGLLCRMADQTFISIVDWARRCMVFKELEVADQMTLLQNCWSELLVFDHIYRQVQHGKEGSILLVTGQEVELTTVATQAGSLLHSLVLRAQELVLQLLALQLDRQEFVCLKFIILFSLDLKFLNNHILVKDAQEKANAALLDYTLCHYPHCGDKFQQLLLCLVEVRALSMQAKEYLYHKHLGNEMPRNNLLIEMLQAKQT

[8] = VP16 transactivation reporter inhibitors, counter-screen for LRH-1 inverse agonist project, cell-based, luminescence, high throughput (AID 651615; in the data active = inhibition above about 33%); settings: Gal4-VP16 luciferase reporter cells, at 3.6 µM, active compounds read high

Q: Which inhibition [1] does the source give for CCOc1cc(/C=C/C(=O)c2ccc(C)cc2)ccc1OCC(=O)N(C)C here?
A: 24.8%

Q: What about the inhibition [2] of the same molecule?
A: 25.1%

Q: What about the inhibition [3] of the same molecule?
A: 16.4%

Q: What about the inhibition [4] of the same molecule?
A: 31.6%

Q: With COCCN(C(=O)CCl)C(C(=O)NC1CCCCC1)c1ccccc1C (stereo not given) as the molecule, how does the inhibition [1] read?
A: 52.3% (active)

Q: And the inhibition [2]?
A: 38.7% (active)

Q: And the inhibition [3]?
A: 45.5% (active)

Q: What about the inhibition [4] of the same molecule?
A: 58.5% (active)

Q: Which results are given for COC(=O)c1ccc2c(=O)n(CCCCCC(=O)O)c(=S)[nH]c2c1?
A: inhibition [1]: 16.4%; inhibition [2]: 15.1%; inhibition [3]: 6.79%; inhibition [4]: 32.2%

Q: With CC(C)N(c1ccccc1)c1ccc(NC(=O)CCl)cc1 as the molecule, how does the inhibition [1] read?
A: 29.3%

Q: What about the inhibition [2] of the same molecule?
A: -9.17%

Q: And the inhibition [5]?
A: 32.8% (active)

Q: And the inhibition [6]?
A: 72.4% (active)

Q: What about the inhibition [7] of the same molecule?
A: 60.9% (active)

Q: What about the inhibition [8] of the same molecule?
A: -7.77%

Q: And the inhibition [3]?
A: 17.1%

Q: What about the inhibition [4] of the same molecule?
A: 33.1%

Q: With Cc1noc(C)c1COC(=O)c1cccc(S(=O)(=O)N2CCCCCC2)c1 as the molecule, how does the inhibition [1] read?
A: 8.78%

Q: What about the inhibition [2] of the same molecule?
A: 20.2%

Q: What about the inhibition [3] of the same molecule?
A: 9.01%

Q: And the inhibition [4]?
A: 13%

Q: Which results are given for COc1ccc(/C=C/C(=O)c2ccc3c4c(cccc24)CC3)cc1OC?
A: inhibition [1]: 21.5%; inhibition [2]: 25.6%; inhibition [3]: 25.2%; inhibition [4]: 67.6% (active)

Q: For Cc1ccc(C2=NN(C(=O)CCl)C(c3cccs3)C2)o1 (stereo not given), which inhibition [1] is on record?
A: 36.8%

Q: And the inhibition [2]?
A: 13.5%

Q: What about the inhibition [3] of the same molecule?
A: 17.2%

Q: What about the inhibition [4] of the same molecule?
A: 56.9% (active)

Q: Which inhibition [1] does the source give for Cc1nnc(SC(=O)N2c3ccccc3Sc3ccccc32)s1 here?
A: 80.8% (active)

Q: And the inhibition [2]?
A: 28.2%

Q: What about the inhibition [3] of the same molecule?
A: 37.9% (active)

Q: And the inhibition [4]?
A: 60.4% (active)

Q: For COc1ccc(COC(=O)C2=C(C)NC(=O)NC2c2ccc(F)cc2)cc1 (stereo not given), which inhibition [1] is on record?
A: 34.1%

Q: What about the inhibition [2] of the same molecule?
A: 28.1%

Q: What about the inhibition [3] of the same molecule?
A: 10.2%

Q: What about the inhibition [4] of the same molecule?
A: 31.4%
